From PubChem BioAssay AID1745848 (National Center for Advancing Translational Sciences (NCATS), 2022)
In all, about 2,100 compounds went through this assay and about 940 (45%) were called active. Another 48% or so got no clear call; they are omitted. The set was probably picked from earlier hits. The list shows a part of the results. Values without a mark were called inactive. Calls follow the shape of the dose curve; as a rule, active = well fitted inhibition curve with a large enough effect; inconclusive = small, poorly fitted or top-dose-only effect; inactive = no such curve, though single readings can be large or run the other way.

experiment: Confirmatory qHTS for Inhibitors of ATXN expression; settings: ATXN2-luciferase reporter cells, luminescence, 24 h; series mostly up to 11.5 µM; activity change, negative = inhibition: at the top concentration; also: nearly all actives have a fitted effect of over 65% in size;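 as to activity change, negative = inhibition: 0% = DMSO vehicle wells and -100% = medium-only wells without cells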
In short: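 Cells carrying ATXN2-luciferase reporter exposed 24 h at 37 C to compound. Viability then read by CellTiter-Fluor (25 uM GF-AFC, 30 min), followed by SteadyGlo luminescence; medium-only wells set 100% inhibition.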
Potency is read from the fitted curve at half-maximal effect.

| Structure (SMILES) | activity change, negative = inhibition | Potency |
| --- | --- | --- |
| Cc1ccsc1/C=C/C1=Cc2c(sc(NC(=O)CSc3n[nH]c(N)n3)c2C#N)C(C)(C)C1 | -14.6% [at 57.5 µM] |  |
| COc1ccc(/C=C2\CN(Cc3ccccc3)C/C(=C\c3ccc(OC)c(O)c3)C2=O)cc1O |  | 3.98 µM (active) |
| CCc1nc2ccc(C(=O)NCCOc3ccc(OC)cc3)cn2c1N(CCC(C)C)CCN(C)C |  | 3.98 µM (active) |
| Cc1cc(C)c2c(N)c3cccc(C)c3nc2n1 |  | 10 µM (active) |
| CC[C@@]1(O)C(=O)OCc2c1cc1n(c2=O)Cc2cc3c(CN(C)C)c(O)ccc3nc2-1 | -84.6% [at 57.5 µM] |  |
| O=[N+]([O-])c1ccc(/C=N/N=C/c2ccc([N+](=O)[O-])o2)o1 |  | 6.31 µM (active) |
| Cn1ncc2c(N3CCN(c4ccc(Cl)c(Cl)c4)CC3)ncnc21 |  | 1.58 µM (active) |
| CC(=O)N1CCN(c2ccc(Oc3ccc([N+](=O)[O-])c(C(F)(F)F)c3)cc2)CC1 |  | 11.2 µM (active) |
| COC(=O)c1cn(NC(=O)c2cc([N+](=O)[O-])ccc2F)c(=O)c2ccccc12 |  | 2 µM (active) |
| CCCCNC(=NCc1cccc(C(F)(F)F)c1)Nc1ccccc1 |  | 3.16 µM (active) |
| Oc1c(C(Nc2cccc(C(F)(F)F)c2)c2cccnc2)ccc2cccnc12 (stereo unspecified) |  | 28.2 µM (active) |
| CCCCCn1c(=O)c2ccccc2n2c(CCl)nnc12 |  | 15.8 µM (active) |
| CN1CCC(NC(=O)c2cc(-c3cccc(Br)c3)nc3ccccc23)CC1 |  | 25.1 µM (active) |
| COc1ccc(OC)c(C(=O)/C=C/c2ccccc2C(F)(F)F)c1 |  | 3.16 µM (active) |
| CCN(CC)c1ccc(/C=N/NC(=O)CNC(=O)C2COc3ccccc3O2)c(O)c1 (stereo unspecified) |  | 0.251 µM (active) |
| CSc1sc(-c2nnc(SCC(=O)Nc3ccc(Cl)cc3)n2C)c2c1C=CCC2 | -17.3% |  |
| CC1(C)COCN1S(=O)(=O)c1ccc(C(=O)Nc2nnc(-c3ccc(Cl)s3)o2)cc1 |  | 1.12 µM (active) |
| COc1cccc(NC(=O)CSc2nc3ncc(Br)cc3[nH]2)c1 |  | 3.98 µM (active) |
| O=C(CSc1n[nH]c(-c2ccccn2)n1)Nc1ccc(F)cc1 |  | 8.91 µM (active) |
| COc1ccc(OC)c(NC(=O)COC(=O)c2c3c(nc4ccccc24)CCCC3)c1 |  | 3.16 µM (active) |
| CC(C)CC(NC(=O)c1ccc(Cl)cc1)C(=O)OCC(=O)c1ccc2c(c1)NC(=O)CO2 (stereo unspecified) |  | 28.2 µM (active) |
| COc1cccc(/C=N/NC(=O)c2c(-c3ccccc3)noc2C)c1O |  | 0.708 µM (active) |
| NS(=O)(=O)c1ccc(Nc2nc(-c3ccc(F)cc3)cs2)cc1 | -25.8% |  |

| Structure (SMILES) | activity change, negative = inhibition | Potency |
| --- | --- | --- |
| C/C(=N\Nc1cc(N2CCOCC2)nc(C)n1)c1cccc([N+](=O)[O-])c1 | -16.7% |  |
| Cc1c(C(=O)N2c3ccccc3Sc3ccccc32)cccc1[N+](=O)[O-] | -28.2% [at 57.5 µM] |  |
| O=c1[nH]c(=O)n(C2C[C@H](O)[C@@H](CO)O2)cc1C(F)(F)F (stereo partly specified) |  | 1.26 µM (active) |
| CCOC(=O)c1cnc(-n2nc(C)cc2C)nc1NNc1cc(C)nc(-c2ccccc2)n1 |  | 3.55 µM (active) |
| CNc1ccccc1C(=O)OC(C)C(=O)Nc1ccc(Cl)cn1 (stereo unspecified) |  | 2 µM (active) |
| COc1ccc(O)c(/C=N/NC(=O)CCC(=O)Nc2cccc(C)c2)c1 |  | 14.1 µM (active) |
| CC(=O)N/N=C/c1cc(C(C)(C)C)cc(/C=N/NC(C)=O)c1O |  | 2.82 µM (active) |
| O=C(N/N=C\c1c(O)ccc2ccccc12)c1cncc(Br)c1 |  | 0.251 µM (active) |
| CC1CC2(C)Oc3ccccc3CC2C(C)C1CNCCCN(C)C (stereo unspecified) |  | 14.1 µM (active) |
| O=C(CNC(=O)c1cccc(F)c1)N/N=C/c1cc(Br)ccc1OC(=O)/C=C/c1ccco1 |  | 7.94 µM (active) |
| CC1CCN(Cc2c(C(=O)N/N=C/c3cc(Br)ccc3O)nnn2-c2nonc2N)CC1 |  | 0.794 µM (active) |
| O=S(=O)(c1ccc(Cl)cc1)N1CCN(Cc2ccc(O)c3ncccc23)CC1 |  | 3.55 µM (active) |
| O=C(CN1CCOCC1)N/N=C/c1c(O)ccc2ccccc12 |  | 7.08 µM (active) |
| Cc1cc(C)cc(NC(=O)/C(C#N)=C/c2cn(CC(=O)NCc3ccco3)c3ccccc23)c1 |  | 1.78 µM (active) |
| CCOC(=O)N1CCN(c2ncnc3c2[nH]c2ccc(F)cc23)CC1 |  | 8.91 µM (active) |
| Cn1ncc2c(Nc3cccc(Cl)c3)nc(Nc3cccc(Cl)c3)nc21 |  | 28.2 µM (active) |
| CC(C(=O)c1ccc(-c2ccccc2)cc1)[n+]1cccc(NC(=O)c2ccccc2)c1 (stereo unspecified) | -17.3% |  |
| CC1(C(=O)NC2CCN(Cc3ccccc3)CC2)CCN1Cc1ccc2ccccc2c1 (stereo unspecified) |  | 2.51 µM (active) |
| O=C1N(c2ccccc2)C[C@@H]2C[C@@H](c3cc4ccccc4o3)N3CCC[C@@]123 |  | 0.316 µM (active) |
| C=CCn1c(CNc2ccc(C)cc2)nnc1SCC(=O)N/N=C/c1ccc(O)cc1O |  | 10 µM (active) |
| Cc1ccc(C)c(S(=O)(=O)N2CCN(c3ncnc4sccc34)CC2)c1 |  | 0.631 µM (active) |
| Cc1ccc(S(=O)(=O)c2c(N)n(CC3CCOC3)c3nc4ccccc4nc23)cc1 (stereo unspecified) | -14.3% |  |
| Oc1c(C(Nc2nccs2)c2ccc(C(F)(F)F)cc2)ccc2cccnc12 (stereo unspecified) |  | 1.78 µM (active) |

| Structure (SMILES) | activity change, negative = inhibition | Potency |
| --- | --- | --- |
| NS(=O)(=O)c1ccc(CCNC(=O)COC(=O)/C=C/c2cc(Br)ccc2F)cc1 | -3.85% |  |
| O=C(Nc1cccc2c1CCCC2)c1cc([N+](=O)[O-])ccc1Cl |  | 15.8 µM (active) |
| O=C(/C=C/Nc1ccc(S(=O)(=O)Nc2ncccn2)cc1)c1ccc(Cl)c(Cl)c1 | -22.7% [at 57.5 µM] |  |
| COc1ccccc1C(=O)NNC1=C(C(=O)C(F)(F)F)CCC1 |  | 1.58 µM (active) |
| COCCNc1nc(-c2cc(C)n(CCc3ccc(OC)cc3)c2C)cs1 | -16.2% [at 57.5 µM] |  |
| Cc1cc(C)n(CCC(=O)N/N=C/c2ccc(O)cc2O)n1 |  | 3.16 µM (active) |
| Cc1nc(SCC(=O)Nc2ccc(S(=O)(=O)N3CCOCC3)cc2)c2c(C)c(C)sc2n1 |  | 3.98 µM (active) |
| Cn1nnnc1Sc1ncnc2scc(-c3ccccc3Cl)c12 |  | 3.16 µM (active) |
| Cc1cc(NCc2ccccn2)n2nc(C)c(-c3ccc(Cl)cc3)c2n1 |  | 15.8 µM (active) |
| Oc1c(CN2CCOCC2)cc(COCc2ccccc2)c2cccnc12 |  | 3.16 µM (active) |
| COc1cccc2c1C(=N)c1c(O)c3c(c(O)c1C2=O)CC(O)(C(C)=O)CC3OC1CC(N)C(O)C(C)O1 (stereo unspecified) |  | 0.224 µM (active) |
| O=C(N/N=C\c1cc(Cl)ccc1O)c1ccc(S(=O)(=O)N2CCCCC2)cc1 |  | 0.708 µM (active) |
| CC(=O)c1sc(C(C)(C)C)cc1NC(=O)/C=C/C(=O)O |  | 17.8 µM (active) |
| Cc1ccc(F)cc1-c1cc2nc(NCCCN(C)C)n(C)c(=O)c2s1 |  | 17.8 µM (active) |
| COc1ccc(O)c(/C=N/NC(=O)c2ccc(OCc3cccc(Br)c3)cc2)c1 |  | 0.891 µM (active) |
| COc1cccc(CNc2nc3cc(-c4ccc(C(=O)N5CCN(C)CC5)cc4)sc3c(=O)n2C)c1 |  | 28.2 µM (active) |
| O=C(NC(=S)N1CCN(c2ccc(F)cc2)CC1)c1cccs1 | -6.64% |  |
| Oc1cccc(C(Nc2nccs2)c2ccc3cccnc3c2O)c1 (stereo unspecified) |  | 2.51 µM (active) |
| CCCCOc1ccc(CSC(=N)N)cc1Cl |  | 25.1 µM (active) |
| CC(C)(C)c1ccc(C(=O)N2CCCCCC2=O)cc1 |  | 1.78 µM (active) |
| O=C(CSC1=NNC(c2ccccn2)S1)Nc1ccc(C(F)(F)F)cc1 (stereo unspecified) |  | 28.2 µM (active) |
| C/[N+]([O-])=C\c1cccc(OCCN2CCN(c3ncc(C(F)(F)F)cc3Cl)CC2)c1 | -26.9% |  |
| Clc1ccc(C[n+]2cc(-c3ccccc3)n3c2CCCCC3)c(Cl)c1 |  | 15.8 µM (active) |

| Structure (SMILES) | activity change, negative = inhibition | Potency |
| --- | --- | --- |
| COc1ccc(NC(=O)c2cc(-c3cc(Cl)ccc3OC)n[nH]2)cc1OC |  | 0.631 µM (active) |
| NNC(=O)/C(=N/Nc1ccccc1)S(=O)(=O)c1ccc(Cl)cc1 |  | 4.47 µM (active) |
| OC(CNCCc1ccccc1)COc1ccc(OCC(O)CNCCc2ccccc2)cc1 (stereo unspecified) |  | 12.6 µM (active) |
| CC(O)(c1ccccc1)c1nc(-c2ccncc2)cs1 (stereo unspecified) | 7.8% |  |
| O=C(CCCC(=O)Nc1cccc(Br)c1)N/N=C/c1cc([N+](=O)[O-])ccc1O |  | 3.16 µM (active) |
| COc1cccc(/C=N/NC(=O)Cn2nc(C)c([N+](=O)[O-])c2C)c1O |  | 14.1 µM (active) |
| Cc1nc(C(F)(F)F)c(C(=O)N/N=C(\N)c2ccccn2)s1 |  | 14.1 µM (active) |
| Cc1nc2ccc(NC(=O)c3cccc(S(=O)(=O)N(C)c4ccccc4)c3)cc2s1 |  | 3.98 µM (active) |
| CC(=O)Nc1ccc(Nc2c3ccccc3nc3ccccc23)cc1 |  | 3.55 µM (active) |
| Cn1c(CCN2CCN(c3ccccn3)CC2)nc2cc(NC(=O)COc3ccc(Cl)cc3)ccc21 |  | 11.2 µM (active) |
| CC(=O)NC(c1ccc(C)cc1)c1cc(Cl)c2cccnc2c1O (stereo unspecified) |  | 2.51 µM (active) |
| COc1ccc(CNc2ncnc3c2[nH]c2ccccc23)cc1 |  | 8.91 µM (active) |
| C=CCN(C(=O)CSc1nc2c(sc3ccccc32)c(=O)n1CCN(CC)CC)c1ccccc1 |  | 28.2 µM (active) |
| COc1ccc2c(-c3ccc(S(N)(=O)=O)cc3)c(-c3ccc(S(C)(=O)=O)cc3)sc2c1 |  | 28.2 µM (active) |
| CC(=O)C(C(C)=O)c1c(Cl)c(O)c(O)c2c(C(=O)c3ccccc3)coc12 |  | 5.62 µM (active) |
| Cc1nnc(-c2ccccc2)c(=O)n1/N=C/c1c(O)ccc2ccccc12 |  | 10 µM (active) |
| CCOCCn1ccc2c(OCC(=O)Nc3ccc(OC)c(OC)c3)cccc2c1=O | -16.3% |  |
| Cc1ccccc1C(=O)/C(C#N)=N/Nc1c(C)n(C)n(-c2ccccc2)c1=O |  | 3.55 µM (active) |
| Cc1cc(Nc2cccc([N+](=O)[O-])c2)n2c(nc3ccccc32)c1C#N |  | 1.12 µM (active) |
| N#C/C(=C\C=C\c1ccccc1[N+](=O)[O-])C(=O)NCc1ccccc1 |  | 2.82 µM (active) |
| Cc1cc(NC(=O)/C=C/C(=O)N(c2ccccc2C)C(C(=O)NC2CCCC2)c2ccc(F)cc2)no1 (stereo unspecified) |  | 3.55 µM (active) |
| COC1=C(c2ccccc2)C(=O)c2ccccc2C1=O | -16.5% |  |
